Sampled rows, rich in hits. Any-hit rate of the full collection: about 19%.
CHX counter: counter-screen for Shiga toxin inhibitors: cycloheximide protein synthesis inhibition; actives 12% (n = 300,000); cell reporter, cycloheximide protein synthesis inhibition counterscreen; AID 2314; max response, %; in the data active = max response mostly above about 13%, no sharp cut-off; inactive = mostly below about 14%; note: read at 38.3 µM for the half of the compounds with a filed dose
Shiga inhibitor: blocks Shiga toxin action in Vero cells. Vero cells, Shiga toxin protein synthesis inhibition reporter. inhibition, % at 38.7 µM. actives 9.2% (n = 290,000); in the data active = inhibition mostly above about 28%, no sharp cut-off; inactive = mostly below about 43%
Marburg entry inh: inhibitors of Marburg virus binding or cell entry; Marburg virus pseudotyped entry inhibition, cell reporter; Potency, µM (doses to about 37.8 µM), hits mostly inhibitors; actives 1.8% (n = 300,000); calls by dose curve; tested in HEK293 cells
Pf growth 48h: P. falciparum growth inhibition at 48 hours (one generation). actives 5.9% (n = 310,000). AID 504832. Potency, µM (top dose mostly 28.7 µM), usual class: inhibitors. P. falciparum luciferase growth in erythrocytes, 48 h
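Firefly luciferase activity from engineered P. falciparum reports growth; inhibitors lower the luminescent signal. Cultures contained 2% hematocrit erythrocytes at 0.1% final parasitemia.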
Lassa entry inh: inhibitors of Lassa virus binding or cell entry. actives 1.2% (n = 300,000). Lassa virus pseudotype entry inhibition, cell reporter. Potency, µM (highest dose often 37.9 µM), most hits filed as inhibitors. AID 540256; calls by dose curve; tested in HEK293 cells; note: nearly all actives have a fitted effect of over 50% in size
Pf growth 96h: inhibits malaria parasite growth, 96 h; P. falciparum luciferase reporter growth, 96 h; Potency, µM (doses to about 28.7 µM), usual class: inhibitors; actives 6.9% (n = 320,000); AID 504834
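P. falciparum expressing integrated firefly luciferase, in erythrocytes at 2% hematocrit, 0.05% parasitemia, incubated with compounds 96 h at 37 C, 5% CO2. Growth inhibition read as loss of luminescence; two-generation exposure targets delayed-death apicoplast inhibitors.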
Numbers stand for hits; . = inactive; ? = inconclusive; / = not tested or not shown; + = active, no number. Unless noted, calls come from the whole dose curve; as a rule, active = well fitted inhibition curve with a large enough effect; inconclusive = small, poorly fitted or top-dose-only effect, or another doubt; inactive = no such curve, though single readings can be large or run the other way.

SMILES	CHX counter	Shiga inhibitor	Marburg entry inh	Pf growth 48h	Lassa entry inh	Pf growth 96h
O=C(NCCO)C(=O)NCC1OCCCN1S(=O)(=O)c1cc(F)ccc1F (stereo not drawn)	.	.	.	.	.	.
S=C(NCCN1CCOCC1)Nc1ccc(-c2nc3ccccc3[nH]2)cc1	28	177	/	?	/	?
O=C1CN(C(=O)c2ccc(Br)o2)C(c2ccccc2)c2cc(F)ccc2N1 (stereo not drawn)	.	.	/	/	/	12µM
CCN(CC)S(=O)(=O)c1cccc(NC(=O)c2ccc(SC)cc2OC)c1	.	.	.	?	?	?
O=C1c2ccccc2C(=O)N1CCCCNc1ccccc1	/	/	?	/	.	/
O=C(NC(Nc1ncccn1)C(=O)c1ccccc1)c1ccccc1 (stereo not drawn)	.	.	?	.	.	.
Cc1cc(-c2nnc(SCc3cccnc3)o2)no1	.	.	.	.	.	/
CCc1c(C(=O)N/N=C/c2ccsc2)csc1C	39	+	.	.	.	.
COc1ccc(CCNC(=O)CSc2nc3ccccc3o2)cc1OC	.	.	.	/	.	.
CCOC(=O)c1cc2c(=O)n3ccccc3nc2n(Cc2ccco2)c1=NC(=O)c1cccc(Br)c1	/	/	/	/	.	/
Cc1ccc(C)c(NC(=O)Cn2cnc3c(oc4ccccc43)c2=O)c1	.	.	.	10µM	.	?
CC1CCN(C(=O)CN2C(=O)NC3(CCCc4ccccc43)C2=O)CC1 (stereo not drawn)	/	/	.	.	.	.
COc1cccc(/C=C2\C(=O)C(=O)c3ccccc32)c1	21.0	.	.	/	.	.
Cc1ccc(C(C(=O)Nc2ccc3c(c2)OCO3)N(C)C(=O)/C=C\c2ccc3c(c2)OCO3)cc1 (stereo not drawn)	.	.	?	13µM	.	.
CCC(=O)c1ccc(N2CCOCC2)c(F)c1	/	/	.	/	.	/
COc1cc(/C=N/NC(=O)c2cc(-c3cccn3C)n[nH]2)cc(OC)c1OC	.	.	.	6.6µM	.	.
CCOC(=O)c1[nH]cnc1C(=O)Nc1cccc(N)n1	.	.	?	.	.	.
c1ccc(OCCOc2ncnc3sccc23)cc1	37.7	68.9	?	.	.	.
CC(C)[C@H](NC(=O)c1ccccc1)C(=O)OCC(=O)Nc1ncc(Cl)cc1Cl	/	/	.	/	.	/
COc1ccc(/C=C(/NC(=O)c2ccccc2)C(=O)N/N=C/c2ccncc2)cc1	.	.	.	.	?	.
Cc1cc(C(=O)CCl)c(C)n1-c1c(C)n(C)n(-c2ccccc2)c1=O	.	.	?	8.28µM	?	6.57µM
OC1CCN(C(=S)NCCc2ccccc2)CC1	.	.	.	/	.	.
CCOc1ccc(C2=NNC(c3cccs3)=Nc3ccc(OC)cc32)cc1	34.9	84.8	.	11.7µM	.	.
CCN(C(=O)c1cc2c(=O)n3cccc(C)c3nc2n1CCCOC)C1CCCCC1	.	.	/	?	/	9.3µM
CCn1c(-c2cccc(S(=O)(=O)N3CCCC3)c2)n[nH]c1=S	.	.	/	.	/	?
SMILES	CHX counter	Shiga inhibitor	Marburg entry inh	Pf growth 48h	Lassa entry inh	Pf growth 96h
NC(=S)c1ccc[n+]([C@@H]2O[C@@H](COP(=O)([O-])OP(=O)(O)OC[C@H]3O[C@@H](n4cnc5c(N)ncnc54)[C@H](OP(=O)(O)O)[C@@H]3O)C(O)C2O)c1 (stereo partly drawn)	/	/	.	/	.	/
Cc1nc(SCC(=O)OC(C)(C)C)c2c3c(sc2n1)CCCC3	/	/	/	/	.	/
CCN(CC1CCCO1)C(=O)c1cc(COc2ccc(OC)cc2Cl)on1 (stereo not drawn)	16	.	/	.	/	?
O=C(Oc1ccc2c(c1)OCO2)c1cccs1	27	40	.	.	.	.
Cc1cc(/C=N/n2cnnc2)c(C)n1-c1ccc(Cl)cc1	.	.	?	.	.	.
COC(=O)N/N=C/c1ccc(-c2cc(Cl)cc(Cl)c2)o1	.	.	.	?	.	?
CC(=O)Nc1ccc(NC(=O)c2cccc(-c3cc4ccccc4oc3=O)c2)cc1	31	.	.	.	.	.
O=C(COC(=O)c1cc2ccccc2oc1=O)Nc1cccc(Br)c1	/	/	.	.	.	.
CN(C)S(=O)(=O)Nc1ccccc1F	.	.	.	.	.	?
COc1ccc(NC(=O)CN(C)C(=O)c2cn(-c3ccccc3)nc2-c2cccs2)cc1	/	/	.	?	.	?
O=C(O)C1C2C=CC3(CN(c4cccc(C(F)(F)F)c4)C(=O)C13)O2 (stereo not drawn)	.	.	.	.	.	10µM
CCN1C=C(C(=O)OC)C(c2cccc(C)c2)C(C(=O)OC)=C1	.	.	.	/	.	12µM
O=C(NCCc1c[nH]c2ccccc12)/C(=C\c1cccs1)NC(=O)c1ccccc1	.	.	.	?	.	15µM
CCn1cc(C(=O)NCCc2ccc(OC)c(OC)c2)c(=O)c2cc(S(=O)(=O)N(C)C3CCCCC3)ccc21	/	/	11µM	/	?	/
CCC(Sc1ccc2nnc(-c3ccc(F)cc3)n2n1)C(=O)OC (stereo not drawn)	.	.	.	?	.	.
CN(CC(=O)N1CC=C(c2ccccc2)CC1)S(=O)(=O)c1cnc[nH]1	.	.	.	.	.	.
COc1cc([N+](=O)[O-])ccc1-c1ccc(/C=N/NC(=O)c2ccccc2O)o1	.	.	/	2.6µM	/	?
CC(=O)Oc1ccc(C(=O)[C@H]2[C@H]3C(=O)N(c4ccc(C)cc4)C(=O)[C@H]3[C@@H]3C=CC=NN32)cc1	24	46	?	.	?	.
Cc1ccc(S(=O)(=O)NC(=O)Nc2ccc(N(C)C)cc2)cc1	55	54	?	0.74µM	13µM	0.47µM
CC(C)CCn1cnc2c([nH]c3cccc(Cl)c32)c1=O	.	.	.	/	.	.
Cn1nc(C(=O)OCc2ccc(F)cc2)c2ccccc2c1=O	.	.	.	.	.	.
COc1ccc(Cn2c(=N)c(C(=O)NCC3CCCO3)cc3c(=O)n4ccccc4nc32)cc1 (stereo not drawn)	.	.	/	?	/	?
Cc1cccnc1NC(=O)c1cc2ccccc2oc1=O	30	115	?	.	/	.
CCCCOc1ccc(C(=O)Nc2cc(-c3ccc(C)cc3)no2)cc1	/	/	.	/	.	/
Cc1ccc(C(=O)Nc2nc(=O)n(C(=O)c3ccccc3Cl)s2)cc1	31	49	?	/	.	.
SMILES	CHX counter	Shiga inhibitor	Marburg entry inh	Pf growth 48h	Lassa entry inh	Pf growth 96h
O=C(NCC1CCCN1S(=O)(=O)c1cccs1)c1ccc(F)c(F)c1 (stereo not drawn)	/	/	.	.	?	.
CCCCCOc1ccc(CSc2ncn[nH]2)cc1	39	72	.	.	.	?
CC(C)=NOC(=O)c1ccc(-c2ccccc2)cc1	.	.	.	?	.	?
CCOc1ccc(NC(=O)CCN2C(=O)c3cccc([N+](=O)[O-])c3C2=O)cc1	.	.	/	.	/	?
Clc1cccc(CSc2nnc(-c3c[nH]c4ccccc34)o2)c1	9.8	.	.	/	.	.
Cc1cc(C(=O)Nc2ccc3c(c2)OCCO3)c2ccccc2n1	21.7	79.9	.	.	.	.
Nc1ccc2nc(Cc3ccccc3)[nH]c2c1	.	.	?	9.3µM	.	10µM

High-throughput results (PubChem BioAssay)
